Data on 8 compounds can be found in ChEMBL document CHEMBL1961873, “Compounds: GSK PKIS; Assays: Nanosyn kinase panel” (2012).

Assay [1] concerns the target Casein kinase I isoform gamma-2 (Homo sapiens) (UniProt P78368). The settings on record: at 1 µM.
Assay [2] has as its target Casein kinase I isoform gamma-3 (Homo sapiens) (UniProt Q9Y6M4). The settings on record: at 0.1 µM.
Assay [3] shares this target. The settings on record: at 1 µM.
In assay [4] the target is Cyclin-dependent kinase 1 (Homo sapiens) (UniProt P06493). The settings on record: at 0.1 µM.
Assay [5] shares this target. The settings on record: at 1 µM.
Assay [6] deals with Cyclin-dependent kinase 2 (Homo sapiens) (UniProt P24941). To be noted: at 0.1 µM.
For assay [7] the target is unchanged. The settings on record: at 1 µM.
The target is the same in assay [8]. To be noted: at 0.1 µM. This is another data set of the same source.
Assay [9] shares this target. The settings on record: at 1 µM. This is another data set of the same source.
Assay [10] addresses T1, CDK3/Cyclin E (Homo sapiens) (UniProt P24864+Q00526). The settings on record: at 0.1 µM.
In assay [11] the target is T1, CDK3/Cyclin E (Homo sapiens). To be noted: at 1 µM.
In assay [12] the target is Cyclin-dependent kinase 4 (Homo sapiens) (UniProt P11802). To be noted: at 0.1 µM.
For assay [13] the target is unchanged. The settings on record: at 1 µM.
In assay [14] the target is Cyclin-dependent kinase 5 (Homo sapiens) (UniProt Q00535). To be noted: at 0.1 µM.
The target is the same in assay [15]. To be noted: at 1 µM.
Assay [16] has as its target Cyclin-dependent kinase 6 (Homo sapiens) (UniProt Q00534). The settings on record: at 0.1 µM.
For assay [17] the target is unchanged. The settings on record: at 1 µM.
Assay [18] addresses Dual specificity protein kinase CLK2 (Homo sapiens) (UniProt P49760). To be noted: at 0.1 µM.
Assay [19] has the same target. The settings on record: at 1 µM.
In assay [20] the target is Dual specificity protein kinase CLK3 (Homo sapiens) (UniProt P49761). The settings on record: at 0.1 µM.

Several values for one entry are separate records, joined by “and”; a condition that tells them apart may be missing. Equal values may be shown once.

Sequence of Casein kinase I isoform gamma-3 (Homo sapiens) (Q9Y6M4 whole entry, looked up, canonical isoform): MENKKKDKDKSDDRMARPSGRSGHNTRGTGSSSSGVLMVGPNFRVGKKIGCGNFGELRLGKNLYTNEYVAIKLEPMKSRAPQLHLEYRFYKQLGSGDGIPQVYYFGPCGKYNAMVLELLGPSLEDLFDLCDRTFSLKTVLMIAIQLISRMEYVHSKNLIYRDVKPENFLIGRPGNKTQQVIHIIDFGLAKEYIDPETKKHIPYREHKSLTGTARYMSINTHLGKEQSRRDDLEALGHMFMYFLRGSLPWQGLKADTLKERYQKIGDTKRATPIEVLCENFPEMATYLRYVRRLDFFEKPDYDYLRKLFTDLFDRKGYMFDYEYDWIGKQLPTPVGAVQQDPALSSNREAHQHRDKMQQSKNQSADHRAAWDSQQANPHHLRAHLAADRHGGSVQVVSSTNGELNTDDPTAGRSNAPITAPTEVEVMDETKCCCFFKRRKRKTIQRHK
Sequence of Cyclin-dependent kinase 1 (Homo sapiens) (P06493 whole entry, looked up): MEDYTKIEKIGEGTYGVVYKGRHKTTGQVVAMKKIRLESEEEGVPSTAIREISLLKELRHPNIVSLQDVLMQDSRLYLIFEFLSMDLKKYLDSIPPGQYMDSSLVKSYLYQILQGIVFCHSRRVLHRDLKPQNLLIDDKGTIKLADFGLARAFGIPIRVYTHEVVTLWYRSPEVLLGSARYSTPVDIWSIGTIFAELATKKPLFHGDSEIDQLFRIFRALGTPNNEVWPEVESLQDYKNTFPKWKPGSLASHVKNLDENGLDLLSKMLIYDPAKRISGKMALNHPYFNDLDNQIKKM
Sequence of Cyclin-dependent kinase 5 (Homo sapiens) (Q00535 whole entry, looked up): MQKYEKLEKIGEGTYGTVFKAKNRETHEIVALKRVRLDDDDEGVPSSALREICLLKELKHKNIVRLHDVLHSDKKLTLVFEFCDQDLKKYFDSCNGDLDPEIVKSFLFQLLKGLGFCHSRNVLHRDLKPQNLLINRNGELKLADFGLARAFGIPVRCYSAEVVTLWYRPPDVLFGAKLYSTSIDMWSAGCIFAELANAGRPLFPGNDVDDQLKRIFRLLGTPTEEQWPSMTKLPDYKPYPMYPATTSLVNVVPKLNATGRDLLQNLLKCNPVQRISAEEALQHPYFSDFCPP
Sequence of Cyclin-dependent kinase 4 (Homo sapiens) (P11802 whole entry): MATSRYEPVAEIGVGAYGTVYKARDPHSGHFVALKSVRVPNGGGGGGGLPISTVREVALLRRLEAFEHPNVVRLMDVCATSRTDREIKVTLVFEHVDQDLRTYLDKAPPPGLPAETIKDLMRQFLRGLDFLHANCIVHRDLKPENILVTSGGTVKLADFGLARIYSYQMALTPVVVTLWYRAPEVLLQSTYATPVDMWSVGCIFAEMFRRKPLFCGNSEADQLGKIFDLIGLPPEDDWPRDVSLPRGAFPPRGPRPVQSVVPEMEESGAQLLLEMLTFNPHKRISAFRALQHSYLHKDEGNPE
T1 sequence (P24864 whole entry, looked up): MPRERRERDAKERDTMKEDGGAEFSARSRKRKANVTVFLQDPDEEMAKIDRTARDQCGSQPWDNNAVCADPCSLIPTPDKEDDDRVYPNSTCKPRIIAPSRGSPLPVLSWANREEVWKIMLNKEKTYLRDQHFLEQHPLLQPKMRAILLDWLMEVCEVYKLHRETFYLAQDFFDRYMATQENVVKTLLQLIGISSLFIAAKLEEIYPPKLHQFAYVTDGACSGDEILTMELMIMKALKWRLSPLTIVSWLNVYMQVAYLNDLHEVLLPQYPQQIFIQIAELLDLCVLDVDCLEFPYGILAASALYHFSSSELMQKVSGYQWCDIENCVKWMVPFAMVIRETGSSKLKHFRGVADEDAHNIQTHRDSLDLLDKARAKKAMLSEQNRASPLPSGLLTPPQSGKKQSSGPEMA
T1 sequence (Q00526 whole entry, looked up): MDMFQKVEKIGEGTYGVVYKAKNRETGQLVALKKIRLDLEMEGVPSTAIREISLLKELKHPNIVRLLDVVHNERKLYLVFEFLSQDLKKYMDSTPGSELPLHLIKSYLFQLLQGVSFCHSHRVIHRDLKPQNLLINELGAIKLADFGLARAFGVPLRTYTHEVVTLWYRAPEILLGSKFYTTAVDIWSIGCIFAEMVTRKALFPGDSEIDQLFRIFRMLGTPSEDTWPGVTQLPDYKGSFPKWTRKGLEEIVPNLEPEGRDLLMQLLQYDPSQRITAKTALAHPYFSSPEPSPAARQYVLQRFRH
Sequence of Dual specificity protein kinase CLK2 (Homo sapiens) (P49760 whole entry, looked up): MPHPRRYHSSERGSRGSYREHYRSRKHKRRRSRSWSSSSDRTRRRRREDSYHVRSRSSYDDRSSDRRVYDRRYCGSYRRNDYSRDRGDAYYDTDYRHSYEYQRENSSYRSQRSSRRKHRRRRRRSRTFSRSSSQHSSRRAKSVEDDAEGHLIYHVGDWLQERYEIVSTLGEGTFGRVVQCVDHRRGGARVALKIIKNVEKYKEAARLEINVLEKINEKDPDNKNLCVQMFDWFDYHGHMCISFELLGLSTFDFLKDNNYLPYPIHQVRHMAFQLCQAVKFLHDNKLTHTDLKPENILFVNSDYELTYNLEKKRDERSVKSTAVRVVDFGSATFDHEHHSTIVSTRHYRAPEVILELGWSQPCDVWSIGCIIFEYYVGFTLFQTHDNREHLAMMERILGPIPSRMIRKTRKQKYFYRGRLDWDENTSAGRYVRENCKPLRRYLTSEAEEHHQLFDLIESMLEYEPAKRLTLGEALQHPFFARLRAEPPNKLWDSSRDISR
Sequence of Cyclin-dependent kinase 6 (Homo sapiens) (Q00534 whole entry): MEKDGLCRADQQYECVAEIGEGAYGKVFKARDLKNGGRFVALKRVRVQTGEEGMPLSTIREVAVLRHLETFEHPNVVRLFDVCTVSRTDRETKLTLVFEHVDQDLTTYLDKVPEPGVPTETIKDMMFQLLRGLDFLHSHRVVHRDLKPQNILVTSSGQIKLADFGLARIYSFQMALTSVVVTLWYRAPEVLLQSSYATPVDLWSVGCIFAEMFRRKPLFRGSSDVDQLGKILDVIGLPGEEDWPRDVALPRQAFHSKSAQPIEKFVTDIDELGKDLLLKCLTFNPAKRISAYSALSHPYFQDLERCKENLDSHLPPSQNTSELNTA
Sequence of Casein kinase I isoform gamma-2 (Homo sapiens) (P78368 whole entry, looked up, canonical isoform): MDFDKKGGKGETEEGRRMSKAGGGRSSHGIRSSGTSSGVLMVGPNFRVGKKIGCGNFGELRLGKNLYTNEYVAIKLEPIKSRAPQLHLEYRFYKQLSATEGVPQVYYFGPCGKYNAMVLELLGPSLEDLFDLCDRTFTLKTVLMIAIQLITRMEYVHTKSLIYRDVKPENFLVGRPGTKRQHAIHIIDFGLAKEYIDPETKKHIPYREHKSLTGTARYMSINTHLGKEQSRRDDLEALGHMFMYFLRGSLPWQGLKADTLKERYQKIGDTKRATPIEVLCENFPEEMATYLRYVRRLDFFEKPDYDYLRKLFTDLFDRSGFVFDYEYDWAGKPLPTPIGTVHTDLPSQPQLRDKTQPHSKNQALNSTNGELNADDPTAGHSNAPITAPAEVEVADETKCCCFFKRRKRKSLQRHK
Sequence of Dual specificity protein kinase CLK3 (Homo sapiens) (P49761 whole entry, looked up): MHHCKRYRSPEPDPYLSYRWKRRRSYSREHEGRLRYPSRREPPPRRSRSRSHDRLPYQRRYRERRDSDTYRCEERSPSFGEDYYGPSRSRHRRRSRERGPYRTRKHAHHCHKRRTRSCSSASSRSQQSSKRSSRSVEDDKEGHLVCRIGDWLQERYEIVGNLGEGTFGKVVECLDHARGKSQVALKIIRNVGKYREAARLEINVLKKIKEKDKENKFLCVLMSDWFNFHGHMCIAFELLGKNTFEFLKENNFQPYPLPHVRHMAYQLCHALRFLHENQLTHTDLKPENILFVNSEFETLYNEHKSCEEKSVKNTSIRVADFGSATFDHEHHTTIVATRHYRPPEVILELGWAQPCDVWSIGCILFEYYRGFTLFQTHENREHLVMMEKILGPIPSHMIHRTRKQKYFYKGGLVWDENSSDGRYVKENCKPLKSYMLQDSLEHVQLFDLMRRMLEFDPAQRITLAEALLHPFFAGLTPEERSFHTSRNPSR

A word on the inhibition: it is the change of the read-out against control, counted positive when it falls. Consider `COc1cc(Nc2ncc(-c3ccccc3)o2)cc(OC)c1`, for which the inhibition in assay [1] was 5.36%; in assay [2], 5.09%; in [3], 3.43%; in assay [4], 0.36%; in [5] it was 4.4%; in assay [6], 1.87%. Also, the inhibition is 12.7% in assay [7]; 3.39% in assay [8]; 15.1% in [9]; -1.04% in [10]; 6.13% in assay [11]; 3.96% in assay [12]. The inhibition is 14.9% in [13]; -0.03% in [14]; 6.57% in assay [15]; 4.07% in [16]; 29.8% in assay [17]; 2.97% in assay [18]. The inhibition stood at 2.12% in [19] and 0.59% in [20].
Turning to `N#Cc1ccc2c(-c3ccnc(NC4CC4)n3)c(-c3ccc(F)cc3)nn2c1`, the inhibition was 3.98% in assay [1]; 2.06% in assay [2]; 5.03% in assay [3]; 0.15% in assay [4]; -0.22% in [5]; 1.26% in [6]. Besides, the inhibition in assay [7] is 0.36%; in assay [8], 1%; in assay [9], 0.3%; in [10], -0.85%; in assay [11], -1.23%; in assay [12], -0.21%. The inhibition in [13] was 1.61%; in assay [14], -0.1%; in assay [15] it was -0.13%; in assay [16] it was -1.07%; in assay [17], 2.32%; in assay [18], -0.43%. Further, the inhibition in [19] was -1.71%; in assay [20], -0.22%.
With `NC(=O)c1ccc2c(-c3ccnc(NCCCO)n3)c(-c3ccc(F)cc3)nn2c1`, the inhibition is 19.9% in [1]; 8.09% in assay [2]; 29% in [3]; 1.5% in assay [4]; 1.54% in assay [5]; -0.03% in assay [6]. Moreover, the inhibition was 1.7% in assay [7]; 3.22% in assay [8]; 4.45% in assay [9]; 2.38% in assay [10]; -1.28% in assay [11]; 3.3% in [12]. For the same compound, the inhibition in [13] is 4.76%; in assay [14], 0.91%; in assay [15], 0.98%; in assay [16], -6.31%; in assay [17], 1.97%; in [18], 2.88%. In addition, the inhibition came out at 2.32% in [19] and 0.97% in assay [20].
In the case of `CN1CCC(n2cnc(-c3ccc(F)cc3)c2-c2ccnc(NCCO)n2)CC1`, the inhibition in assay [1] turned out to be 5.84%; in [2], 4.27%; in assay [3], 10.2%; in assay [4], 0.37%; in assay [5], 1.31%; in assay [6], 1.69%. Moreover, the inhibition in [7] was -0.92%; in assay [8], 4.05%; in assay [9], 4.55%; in assay [10], 1.13%; in [11], -0.43%; in assay [12], 2.07%. Moreover, the inhibition was determined as 2.04% in assay [13]; 0.67% in assay [14]; 0.7% in [15]; 3.75% in assay [16]; 2.73% in assay [17]; 1.02% in assay [18]. Further, the inhibition in [19] was found to be 2.41%; in assay [20], 3.29%.
With `CS(=O)(=O)CCNCc1ccc(-c2ccc3ncnc(Nc4ccc(OCc5cccc(C(F)(F)F)c5)cc4)c3c2)o1`, the inhibition was determined as 3.89% in assay [1]; 3.14% in assay [2]; 2.45% in [3]; 1.34% in assay [4]; 0.34% in [5]; 2.27% in [6]. Further, the inhibition is 1.87% in assay [7]; 2.01% in assay [8]; 3.44% in assay [9]; -1.58% in [10]; 1.01% in assay [11]; 3.72% in assay [12]. Further, the inhibition was 2.89% in assay [13]; 0.15% in assay [14]; 0.08% in assay [15]; 0.44% in assay [16]; 1.5% in assay [17]; 0.99% in assay [18]. Also, the inhibition in assay [19] came to 1.97%; in assay [20], 1.09%.
For `Nc1nonc1-c1nc2cnccc2n1C1CC1`, the inhibition in [1] is 3.78% and -0.61%; in assay [2], 3.26% and -1.06%; in assay [3] it was 2.82% and 0.84%; in [4], 1.19% and -3.89%; in assay [5] it was 8.14% and 3.98%; in assay [6], 5% and 1.12%. Besides, the inhibition in assay [7] was 28% and 29.5%; in assay [8] it was 5.56% and 1.64%; in [9], 23.7% and 19.1%; in assay [10] it was 3.57% and 1.86%; in assay [11], 4.03% and 3.32%; in assay [12] it was 1.99% and -2.13%. For the same compound, the inhibition was 2.95% and -0.61% in assay [13]; 3.26% and -1.62% in assay [14]; 16.6% and 12.1% in assay [15]; 0.11% and -4.39% in [16]; 1.22% and -0.23% in [17]; 0.67% and 3.19% in assay [18]. In addition, the inhibition in assay [19] was 17% and 19%; in assay [20], 1.8% and -2.05%.
As to `COc1cc2c(cc1Nc1nc(Nc3cccc(F)c3C(N)=O)c3cc[nH]c3n1)N(C(=O)CN1CCN(C(C)C)CC1)CC2`, the inhibition in assay [1] was 5.31%; in assay [2] it was 3.51%; in assay [3], 7.32%; in assay [4], 2.14%; in assay [5], 0.55%; in assay [6], 3.46%. The inhibition in assay [7] is 1.57%; in [8], 0.67%; in assay [9], 0.45%; in assay [10], -1.81%; in [11] it was -0.76%; in [12], 1.15%. Further, the inhibition in assay [13] is 1.2%; in assay [14], 0.64%; in assay [15], 0.27%; in assay [16], -4.06%; in assay [17], -0.78%; in assay [18], 6.86%. In addition, the inhibition turned out to be 45.4% in [19] and 0.88% in assay [20].
On to `CN(C)CCNC(=O)Nc1ccc(N(C)c2ccnc(Nc3ccc(CS(C)(=O)=O)cc3)n2)cc1`, for which the inhibition in [1] was found to be 4.71%; in [2], 2.93%; in assay [3], 4.26%; in assay [4] it was 0.42%; in assay [5], 2.58%; in assay [6], 1.03%. Moreover, the inhibition in [7] was 0.46%; in assay [8], 3.93%; in [9] it was 5.24%; in assay [10], 1.45%; in [11] it was 0.2%; in assay [12], 3.81%. Besides, the inhibition in [13] was found to be 4.81%; in [14], 0.85%; in assay [15], 2.57%; in assay [16], 0.28%; in [17], 4.3%; in assay [18], 0.9%. Also, the inhibition in assay [19] came to 3.79%; in assay [20], 2.16%.
